# Assay outcomes: PubChem, National Center for Advancing Translational Sciences (NCATS)
# Sampled rows, rich in hits. Any-hit rate of the full collection: about 11%.
# JMJD2A Tudor inh: qHTS Assay for Inhibitors of JMJD2A-Tudor Domain; AlphaScreen JMJD2A-Tudor / H3K4me3 peptide binding; AID 504339, 2011; Potency, µM (highest dose often 114 µM), for inactives: top-dose activity change, negative = inhibition, usual class: inhibitors; 390,000 tested, 4.4% active; Lysine-specific demethylase 4A (Homo sapiens), O75164; note: % is set by controls: 0 for no effect and ±100 for the full control effect; nearly all actives have a fitted effect of over 50% in size
# BAZ2B block: qHTS Assay for Inhibitors of BAZ2B; Bromodomain adjacent to zinc finger domain protein 2B (Homo sapiens), Q9UIF8; AlphaScreen BAZ2B-H3K14Ac peptide displacement; Potency, µM (titrated, usually from 114 µM), for inactives: top-dose activity change, negative = inhibition, hits mostly inhibitors; 360,000 tested, 4.4% active; note: % is set by controls: 0 for no effect and ±100 for the full control effect; nearly all actives have a fitted effect of over 60% in size
#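 Complex of BAZ2B and biotin-H3K14Ac (50 nM apiece) forms over 30 min at RT, then faces library compounds up to 110 uM for another 30 min; AlphaScreen beads added, 20 min dark incubation, luminescence read.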
# L3MBTL1 block: qHTS Assay for the Inhibitors of L3MBTL1. Lethal(3)malignant brain tumor-like protein 1 (Homo sapiens), Q9Y468. AlphaScreen L3MBTL1–H3K9me1 peptide binding. Potency, µM (series often up to 57.1 µM), for inactives: top-dose activity, negative = inhibition, hits mostly inhibitors. 230,000 tested, 0.66% active. AID 485360, 2010; note: % is set by controls: 0 for no effect and ±100 for the full control effect; nearly all actives have a fitted effect of over 60% in size
#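 L3MBTL1 50 nM + b-AHA-H3(1-15)K9me1 75 nM, 30 min RT; compound added, 30 min RT; streptavidin donor/Ni-chelate acceptor beads 10 ug/mL each final, 30 min RT dark; AlphaScreen read.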
# G9a inh: qHTS Assay for Inhibitors of Histone Lysine Methyltransferase G9a; Histone-lysine N-methyltransferase EHMT2 (Homo sapiens), Q96KQ7; G9a H3K9 monomethylation, AlphaScreen, 2 h; Potency, µM (top dose mostly 102 µM), for the others: top-dose activity, negative = inhibition, actives largely listed as inhibitors; 350,000 tested, 8.8% active; note: % is set by controls: 0 for no effect and ±100 for the full control effect; nearly all actives have a fitted effect of over 75% in size
#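 G9a (20 nM) was preincubated 15 min with compound, then reacted 2 h at room temperature with 500 nM biotin-H3K9 peptide and 20 µM SAM. Monomethyl-H3K9 detected by AlphaScreen using anti-H3K9me1 antibody.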
# HP1b chromo inh: HTS for Inhibitors of HP1-beta Chromodomain Interactions with Methylated Histone Tails; Chromobox protein homolog 1 (Homo sapiens), P83916; AlphaScreen HP1-beta / biotin-H3K9me3 peptide binding; Potency, µM (top dose mostly 114 µM), for inactives: top-dose activity change, negative = inhibition, actives largely listed as inhibitors; 390,000 tested, 0.56% active; AID 540317, 2011; note: nearly all actives have a fitted effect of over 70% in size
#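 AlphaScreen: HP1-beta (50 nM) preformed 30 min with biotin-H3(1-18)K9me3 peptide (50 nM) in PBS pH 7.4, 0.01% Tween-20. Compound added for 30 min at RT, then streptavidin donor/nickel chelate acceptor beads (10 ug/mL) for 30 min.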
# Starred values were filed as active, the others as inactive; ? = inconclusive; . = no result given; [ ] = remark or other dose. Calls come from the whole dose curve; as a rule, active = well fitted inhibition curve with a large enough effect; inconclusive = small, poorly fitted or top-dose-only effect; inactive = no such curve, though single readings can be large or run the other way. Potency is the fitted concentration of half-maximal effect.
SMILES,JMJD2A Tudor inh,BAZ2B block,L3MBTL1 block,G9a inh,HP1b chromo inh
Cc1sc2ccccc2[n+]1CC(=O)O,?,-10.5%,-6.1%,?,52.3%
CC(=O)c1cccc(NC(=O)CN2C(=S)NC(C)(C)CC2C)c1 (configuration not stated),12.0%,-18.5%,16.5%,31.6µM*,6.3%
Cc1ccc2nc(/C(C#N)=C/c3ccc(O)c(O)c3)[nH]c2c1,15.8µM*,7.94µM*,.,8.91µM*,?
CC(C(=O)Nc1ccc([N+](=O)[O-])cc1Cl)N1CCN(S(=O)(=O)c2cccs2)CC1 (configuration not stated),?,-8.8%,-13.2%,10.2%[12.7 µM],-2.5%
NC1(C(=O)O)CSSC1,89.1µM*,.,.,.,?
Oc1cccc(C=NNc2ccccn2)c1,-25.0%,.,.,.,29.8%
CC(=O)N1CCC(N(Cc2ccco2)C(=O)Nc2ccc(C)c(Cl)c2)CC1,-23.8%,-5.2%,.,4.0%[59 µM],5.3%
O=C(CC1OC(=O)c2ccccc21)Nc1ccccc1N1CCOCC1 (configuration not stated),-13.0%,11.5%,4.4%,-21.3%,10.6%
COc1ccc(-[n+]2c(C)cc(/C=C3\Sc4ccccc4N3C)cc2C)cc1,-3.7%,-14.6%,8.8%,50.1µM*,64.6%
Cc1cccc(O)c1C,-17.7%,.,-6.5%,.,20.9%
Cc1cccc(C)c1NCc1n[nH]c(=S)n1-c1ccccc1,39.8µM*,-25.1%,?,11.2µM*,23.4%
Cc1ccc(NC(=O)c2ccc(CNS(=O)(=O)c3ccc4c(c3)C(C)(C)C(=O)N4C)cc2)cc1F,17.2%,-2.1%,.,2.0%[59 µM],37.6%
COc1ccccc1CNc1ncnc2c1c(-c1ccccc1)cn2-c1ccc(Br)cc1,-21.1%,-23.5%,.,-28.7%[59 µM],30.2%
O=C(O)Cc1ccc(NC(=O)CCN2C(=O)c3ccc([N+](=O)[O-])cc3C2=O)cc1,-4.5%[11.4 µM],-15.5%,.,-1.2%,33.7%
CC(=O)Nc1ccc(S(=O)(=O)Nc2cc(S(=O)(=O)N3CCCCC3)ccc2O)cc1,?,-3.0%,9.8%,28.2µM*,6.8%
COc1ccc(S(=O)(=O)N2CCN(c3ccccc3OC)CC2)cc1C(=O)N1CCCCC1,-12.5%,-13.1%,.,7.4%,11.7%[57 µM]
Cc1cccc2cc(/C=N/Nc3ccc(C(=O)O)cc3)c(Cl)nc12,?,50.1µM*,.,.,-1.6%
Cc1nc(Nc2nc3ccccc3o2)nc2c1CCC2,10µM*,.,-0.3%,?,5.5%
COc1cc(OC)c2c(-c3ccccc3)cc(=O)oc2c1C(CCN1CCOCC1)c1ccc(N(C)C)cc1 (configuration not stated),14.1µM*,.,?,14.1µM*,17.8µM*
COc1ccc(CNC(=O)C2CCCN2)cc1OC (configuration not stated),3.16µM*,44.7µM*,4.3%,17.8µM*,79.4µM*
COc1ccc(N2CCN(c3nc4ccc(C)cc4n4nnnc34)CC2)cc1,-9.7%,-5.8%,.,-7.0%[59 µM],31.0%
O=C(Nc1ccc(Nc2ccccc2)cc1)Nc1ccccc1Cl,?,20µM*,-22.0%,7.94µM*,?
COc1ccccc1OC(C)C(=O)Nc1ccc(-c2nc3ccccc3s2)cc1 (configuration not stated),-7.3%,-21.3%,.,-0.2%[59 µM],49.9%
CCN(CC)c1ccc(NC(=O)c2cnn(CC)c2)cc1,?,39.8µM*,-14.0%,15.8µM*,?
Cc1sc2nc(C3CC3)nc(N3CCN(C(=O)c4ccc(F)cc4)CC3)c2c1C,-33.8%,?,.,44.7µM*,8.0%
SMILES,JMJD2A Tudor inh,BAZ2B block,L3MBTL1 block,G9a inh,HP1b chromo inh
CSc1cccc(NC(=S)N(CCCN2CCCC2)Cc2cccn2Cc2ccc(Cl)cc2)c1,20µM*,25.1µM*,.,35.5µM*,-13.7%
COc1ccc(C(=O)c2c(-c3cccc(C)c3)oc3ccc(N4CCOCC4)cc23)cn1,-6.3%,-2.6%,11.9%,-15.3%,66.2%
C=CCCC(=O)Nc1nc(C)c(-c2csc(Nc3cccc(OC)c3)n2)s1,?,?,-4.6%,?,-11.9%
COC(=O)N/N=C/c1cc(C)n(-c2ccc(F)cc2)c1C,-35.7%,?,.,?,8.4%
O=C(CSc1nnnn1Cc1ccccc1)NC1CCCCC1,-1.4%,-13.1%,0.2%,50.1µM*,37.5%
O=C(NC1C2CCCC1CN(C1CC1)C2)c1ccc(Cl)cc1 (configuration not stated),23.8%,9.0%,5.9%,7.8%[59 µM],66.2%
CC12CCCCC1N(O)C(=O)C(=O)N2O (configuration not stated),79.4µM*,?,9.5%,?,4.5%
Cc1cc(Nc2ccc3c(c2)OCCO3)c2ccccc2n1,-20.1%,-8.0%,-1.1%,?,-7.1%
Cc1cccc(CNc2ncncc2-c2cccnc2)c1,.,.,.,-10.0%[0.501 µM],.
O=C(O)c1cccc2c1C(=O)c1ccc(-c3ccc(Cl)c(C(F)(F)F)c3)cc1S2(=O)=O,79.4µM*,?,-1.9%,15.9%[2.33 µM],15.1%
COc1ccc(NC(=O)CSc2ccc(C)cc2)cc1,-10.4%,-3.3%,-14.2%,-30.1%[59 µM],38.0%
CCOc1ccccc1C(=O)Nc1nc2c(s1)CC(C)CC2 (configuration not stated),-13.2%,2.6%,.,10µM*,-0.2%
O=C(NC(=S)NNC(=O)c1ccccc1O)c1cccnc1,56.2µM*,?,?,12.6µM*,21.0%
Cc1sc(NC(=O)c2ccco2)c(C(Nc2ccccn2)c2ccccc2)c1C (configuration not stated),-42.1%,-35.9%,-1.0%,44.7µM*,-19.7%
O=C(CSc1nc2ccccc2o1)NC1CCS(=O)(=O)C1 (configuration not stated),-9.7%,.,10.7%,.,37.2%
CN1CCN(c2ccc([N+](=O)[O-])c(-n3nc(-c4ccccc4)c4ccccc4c3=O)c2)CC1,39.8µM*,35.5µM*,-11.2%,44.7µM*,-46.6%
O=C(Cc1ccccc1)N/N=C/c1ccccn1,-17.3%,.,.,.,22.1%
N#CCCN(CC(=O)O)S(=O)(=O)c1ccccc1,-9.2%[11.4 µM],-8.2%,.,?,67.6%
Cc1ccc(S(=O)(=O)NNC(=O)c2sc(=S)n(C)c2C)cc1,3.55µM*,-33.2%,-1.9%,?,29.0%
O=C1/C(=C/c2cccs2)SC(=S)N1N1CCOCC1,?,?,-20.9%,?,35.5µM*
COc1cc(/C=C2\SC(=S)N(N3CCOCC3)C2=O)cc(OC)c1OC,-18.6%,12.0%,22.6%,12.6µM*,10.4%
N#Cc1cc(S(=O)(=O)c2ccc(Cl)cc2)c(N)[nH]c1=O,1.7%,-34.5%,4.4%,50.1µM*,30.7%
Nc1nc(SCC(=O)O)c2[nH]cnc2n1,-3.8%[57.1 µM],.,.,.,9.4%[57 µM]
